Compound activity from PubChem.
TEAD-YAP block – TEAD-YAP interaction inhibition | HEK-TIYL cells, TEAD-Gal4/YAP UAS-luciferase luminescence | inhibition, % at 9.12 µM | hit rate 1.4% among 640,000; in the data active = inhibition above about 32%;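 note: 0% = median of test compound wells and 100% = reference inhibitor wells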
GPR151 activ – activates the human receptor GPR151. Q8TDV0. PathHunter beta-arrestin GPR151 cells, luminescence. activation, % at 11.2 µM. hit rate 1% among 650,000. AID 1508602; in the data active = activation above about 4.9%;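 note: 0% = median of compound wells and 100% = cells with positive control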
MITF inh – human MITF inhibition, primary screen; hit rate 0.91% among 650,000; AlphaScreen MITF homodimerization, bead proximity signal; AID 1259374; inhibition, % at 2.6 µM; in the data active = inhibition above about 50%;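 note: 0% = vehicle wells with protein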
Target sequence (O75030 whole entry, looked up): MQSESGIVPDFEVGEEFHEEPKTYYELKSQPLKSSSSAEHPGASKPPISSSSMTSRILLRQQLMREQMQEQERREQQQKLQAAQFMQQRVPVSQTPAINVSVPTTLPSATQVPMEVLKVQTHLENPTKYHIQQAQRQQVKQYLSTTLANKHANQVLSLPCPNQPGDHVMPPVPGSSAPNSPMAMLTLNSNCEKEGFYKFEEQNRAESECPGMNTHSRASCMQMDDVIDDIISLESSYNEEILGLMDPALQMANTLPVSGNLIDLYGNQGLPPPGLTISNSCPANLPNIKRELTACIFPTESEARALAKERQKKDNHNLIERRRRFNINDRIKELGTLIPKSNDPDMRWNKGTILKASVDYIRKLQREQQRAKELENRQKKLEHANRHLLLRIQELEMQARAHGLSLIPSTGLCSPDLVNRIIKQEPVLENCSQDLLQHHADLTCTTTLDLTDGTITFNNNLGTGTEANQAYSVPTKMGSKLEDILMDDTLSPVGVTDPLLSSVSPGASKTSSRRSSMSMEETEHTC
FBW7 activator – activators of human E3 ligase FBW7; Q969H0; AlphaScreen FBW7–phospho-cyclin E peptide binding, activator screen; normalized activity (activation), % at 26.1 µM; hit rate 0.13% among 650,000; in the data active = normalized activity above about 1.9%;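 note: purified mutant Fbw7 with reduced substrate affinity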
Active calls of the source: *. Only some compounds are listed: those with a hit (about 3.5% of all), similar ones and a draw of the others.

SMILES	TEAD-YAP block	GPR151 activ	MITF inh	FBW7 activator
O=c1c(O)c(-c2cc(O)c(O)c(O)c2)oc2cc(O)ccc12	2.4	2.6	78.4*	-0.3
CCCn1c(SCC(=O)Nc2ccc(F)c([N+](=O)[O-])c2)n[nH]c1=O	0.1	-0.9	-2.2	-0.1
Cc1cnc(Nc2nc3ccccc3n2C)nc1Nc1ccc(N2CCOCC2)cc1	-28.3	-1.5	18.3	-0.2
Cc1c(C(=O)O)sc2nc(C(F)(F)F)[nH]c(=O)c12	3.0	1.6	2.3	-0.1
Cc1cc(OC(=O)C(C)C)cc2c1C(=O)/C(=C/c1cccnc1)O2	62.8*	-8.2	-3.7	0.0
CCOC(=O)c1ccc2nc(C)cc(Nc3cccc(O)c3)c2c1	74.5*	-1.5	-2.5	-0.1
O=c1c2cccnc2n(Cc2cccc(F)c2)c(=O)n1Cc1ccc(F)cc1	-6.1	-0.7	-4.5	-0.2
COc1cccc(C(=O)N2CCN(Cc3ccc4ccccc4c3)CC2)c1	9.4	-0.8	7.0	-0.3
COc1ccc(-n2c(=S)[nH]c3cc(C(=O)Nc4ccc(F)cc4)ccc3c2=O)c(OC)c1	71.2*	2.3	3.4	-0.1
N#Cc1c(NC(=O)c2cc([N+](=O)[O-])ccc2Cl)sc2c1CCCC2	48.9*	1.8	9.1	0.1
COc1ccc(CN2CCN(C3CCCC3)CC2)cc1Br	2.2	-0.8	23.1	-0.1
O=C(Nn1c(=S)[nH]c2ccccc2c1=O)c1ccc(Br)cc1	-4.2	-0.6	8.2	0.0
CC(NC1CCN(c2cccc(NC(=O)c3ccncc3)c2)CC1)c1ccc(Cl)cc1 (stereo unspecified)	35.8*	0.1	15.8	-0.1
C=C(C)C(C)(C#CCN(CC)CC)OC(C)=O (stereo unspecified)	9.0	2.2	3.1	0.1
CCNC(=O)/C(C#N)=C/c1c(Oc2cccc(C)c2C)nc2ccccn2c1=O	41.7*	-4.3	-9.6	-0.1
CC1(C)Oc2ccc3ccc(=O)oc3c2C/C1=N\Nc1ccccc1	49.4*	-0.9	2.0	0.6
CCCOC(=O)C1=C(C)N(C)C(=O)NC1c1ccccc1Cl (stereo unspecified)	-0.4	0.9	-5.7	-0.1
COc1ccc(Cc2cnc(NC(=O)c3sc4ccccc4c3Cl)s2)cc1	48.2*	2.2	-21.9	0.0
Cc1c(C(=O)O)ccc2c1N[C@@H](c1ccc(F)cc1)[C@H]1CC=C[C@@H]21	-11.8	-0.2	63.6*	-0.6
O=C(Nc1ccc2c(c1)OCO2)N1CCC(c2nnc(C3CC3)s2)CC1	-22.9	-0.4	-15.1	2.6*
O=C(Nc1sc2c(c1C(=O)N1CCCCC1)CCCCC2)c1ccccc1F	5.3	-0.2	1.4	-0.1
COc1ccc(C(=O)Nn2c(SCc3cccnc3)nc3ccccc3c2=O)cc1	66.4*	-0.9	-14.0	0.0
CCOC(=O)N1CCN(C(c2ccccn2)c2ccc3cccnc3c2O)CC1 (stereo unspecified)	6.7	-1.8	91.0*	-0.3
COc1cc(Nc2ccnc(N3CCN(c4ccccn4)CC3)n2)cc(OC)c1OC	35.8*	0.0	11.1	-0.1
Cc1ccc(C(C)C)c(OCC(=O)N/N=C2\CCCC(=O)C2)c1	1.9	2.0	3.9	0.1
SMILES	TEAD-YAP block	GPR151 activ	MITF inh	FBW7 activator
Cc1cnc(NC(=O)CN2CCN(c3ccccn3)CC2)s1	65.2*	-0.6	10.7	0.2
CC1CCN(c2cc(NCCC(=O)O)c3c4c(onc24)-c2ccccc2C3=O)CC1	31.5	-1.1	54.8*	-0.5
CCCCNC(=O)c1c[nH]c2ccc(S(=O)(=O)N(C)c3ccc(OCC)cc3)cc2c1=O	7.5	-0.6	4.4	0.3
O=C(CSc1ncn[nH]1)NNC(=O)c1ccccc1Br	9.6	-1.3	12.2	0.1
CC[n+]1ccc(/C=C2\C=CC=CN2C)cc1	3.0	0.2	-6.8	0.3
C/C(=N\NC(=O)c1nnn(-c2nonc2N)c1-c1ccccc1)c1ccc(O)cc1O	43.3*	1.9	-2.3	-0.4
CCOC(=O)c1c(NC(=O)CSc2ccccc2)sc(CC)c1-c1ccccc1	-5.2	1.9	70.1*	0.1
CS(=O)(=O)c1cc(-c2ccnc(Nc3ccc(-n4cnc(-c5ccccn5)n4)cc3)n2)cc(N2CCOCC2)c1	89.0*	-1.6	-15.8	0.4
Cc1cc(C)c(CN2CCN(Cc3c(C)cc(C)cc3O)CC2)c(O)c1	2.5	1.1	9.6	0.0
COCCCNC(=O)Cc1ccc(F)cc1	9.8	-0.3	0.1	0.1
